Calls of active or inactive are those of the source.
Tests used:
[1] = A549 cell viability effects, profiling panel, calcein-AM fluorescence, 48 h, basal (AID 1162); conditions: higher = more signal
[2] = adipocyte viability effects, profiling panel, cell-based, 3T3-L1 adipocytes, calcein-AM fluorescence, 48 h, basal (AID 1163); conditions: 3T3-L1 adipocytes viability, higher = more signal
[3] = HepG2 cell viability effects, profiling panel, calcein-AM fluorescence, 48 h, basal (AID 1164); conditions: higher = more signal
[4] = MM1S cell viability effects, profiling panel, calcein-AM fluorescence, 48 h, basal (AID 1165); conditions: higher = more signal;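 also: viability of MM1S multiple myeloma cells under basal unstimulated conditions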
[5] = basal RPMI8226 viability, no added stimulus, profiling panel, cell-based, calcein-AM fluorescence, 48 h, PK04 Diversity Set (AID 1166); conditions: RPMI8226 myeloma viability, higher = more signal;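 also: cells grown under basal conditions without added stimulus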
[6] = basal HepG2 mitochondrial membrane potential changes, profiling panel, cell-based, JC-1 fluorescence, 24 h, 100 nL compound (AID 1167); conditions: higher = more signal
[7] = basal 3T3-L1 adipocyte mitochondrial potential changes, profiling panel, cell-based, JC-1 fluorescence, 3T3-L1 adipocytes, 24 h, 100 nL compound (AID 1168); conditions: JC-1 mitochondrial fluorescence, higher = more signal, called active from +8 up or from −8 down
[8] = basal RPMI8226 mitochondrial membrane potential changes, profiling panel, cell-based, JC-1 fluorescence, 24 h, 100 nL compound (AID 1169); conditions: RPMI8226 myeloma, JC-1 mitochondrial potential fluorescence, higher = more signal
[9] = basal MM1S mitochondrial membrane potential changes, profiling panel, cell-based, JC-1 fluorescence, 24 h, 100 nL compound (AID 1170); conditions: higher = more signal
[10] = A549 lung cancer cell viability effects, profiling panel, resazurin fluorescence, 24 h, PK04 Diversity Set (AID 1171); conditions: higher = more signal, called active from +8 up or from −8 down
Also: test concentration not given here.

Compound | z-score [1] | z-score [2] | z-score [3] | z-score [4] | z-score [5] | z-score [6] | z-score [7] | z-score [8] | z-score [9] | z-score [10]
Cc1cc(C)c(-c2cc([C@H](C)ON=C3[C@H]4CCn5c(=O)n(-c6ccccc6)c(=O)n5[C@H]4[C@H](O)[C@@H]4O[C@H]34)on2)c(C)c1 | -0.605 | -0.91 | -0.887 | -2.95 | -3.87 | 0.668 | -0.803 (inactive) | -1.24 | -2.39 | -0.776 (inactive)
CCN1C(=O)[C@H]2[C@H]3[C@H](O)C=CC(=O)[C@@H]3CC[C@H]2C1=O | 0.331 | 0.368 | 0.733 | -0.434 | 0.197 | 0.234 | -0.661 (inactive) | -0.408 | 1.5 | 0.459 (inactive)
CN(C)C(=O)[C@@]1(Cc2ccccc2)N=C(c2ccc(OCCCO)cc2)O[C@H]1c1ccccc1CN=[N+]=[N-] | -0.309 | -0.562 | -0.903 | -0.74 | -2.6 | -0.12 | -0.775 (inactive) | -0.913 | -0.589 | -0.348 (inactive)
CC(C)(C)N1CC=CC23O[C@@H]4C=CCCOC(=O)C4[C@H]2C(=O)N(CCCCCO)[C@@H]3C1=O (stereo not given in full) | -0.415 | 0.231 | 2.16 | 1.87 | 0.227 | 0.705 | 0.18 (inactive) | 0.117 | -0.29 | 0.0951 (inactive)
C[N+](C)(C)CCCCCCNC(=O)[C@@H]1C[C@@H]2C(=O)N3CCC[C@H]3C(=O)N2[C@@H]1c1cccc(OCCO)c1 | -0.465 | -0.0317 | -1.92 | 0.826 | 0.844 | -1.08 | 0.217 (inactive) | -0.00411 | -1.03 | 1.12 (inactive)
O=C1C[C@@H](O)[C@@H](O)[C@@H]2[C@@H]3C(=O)N(c4cccc(Oc5ccccc5)c4)C(=O)[C@@H]3CC[C@@H]12 | 0.494 | -0.202 | -0.323 | 0.309 | -0.0677 | -0.0107 | 0.615 (inactive) | 0.54 | 0.531 | -0.187 (inactive)
COCC(=C=CC[C@@H](O)c1ccccc1OCCO)CCO | 1.31 | 0.177 | 0.792 | 0.699 | 0.551 | 0.429 | 0.432 (inactive) | -0.631 | 0.918 | 0.675 (inactive)
C[C@@H]1C=CCC(=O)OC[C@H](C)C(=O)N2CCC[C@H]2C(=O)OC1 | -0.581 | 0.0764 | -0.492 | 0.13 | -0.665 | -0.248 | -1.27 (inactive) | 0.363 | -0.583 | -0.0059 (inactive)
C#C[C@@H]1Oc2ccccc2S(=O)(=O)N2CCC[C@H]12 | -0.244 | -0.0897 | -0.48 | 0.0671 | -1.71 | -0.998 | 0.121 (inactive) | 0.51 | 0.193 | -0.884 (inactive)
CC(C)[C@@H](OCc1ccccc1)[C@H](C)C=NO[C@H](C)c1cn([C@H](CO)Cc2ccccc2)nn1 | -0.22 | 0.315 | 0.235 | -0.192 | 0.153 | -1.15 | 0.629 (inactive) | 0.339 | 0.115 | -1.02 (inactive)
CN(C)CCCNC(=O)[C@@H]1c2ccccc2C(=O)N(Cc2ccccc2)[C@H]1c1ccc(CO)cc1 | 2.34 | 0.917 | 1.31 | -0.0214 | 0.932 | 1.89 | 0.418 (inactive) | 0.0996 | 0.108 | 0.534 (inactive)
CCCCc1nc2c(c3c1C[C@H](C)OC3)CN(CCC(C)C)CC2 | 1.25 | -0.11 | 0.597 | 0.411 | -1.35 | 2.01 | -0.836 (inactive) | -0.0883 | 0.301 | 0.6 (inactive)
CC(C)[Si]1(C(C)C)O[C@@H](c2ccccc2)c2cc(C3CC3)nc(-c3ccccc3)c21 | -0.447 | -0.483 | -0.244 | -2.2 | -1.35 | -1.8 | -0.092 (inactive) | -0.781 | -0.192 | 1.44 (inactive)
CO[C@@H]1COC(=O)CC=C[C@@H](C)[C@H](OC)COC(=O)[C@H](COCc2ccccc2)NC(=O)CC=C[C@H]1C | -0.0667 | 0.461 | 0.422 | -0.0878 | 0.651 | 0.0535 | -0.303 (inactive) | 0.577 | 0.179 | -0.27 (inactive)
COC(=O)C1(C)C=C2C(=C(c3ccccc3)C(=O)C2C)CN1 (stereo not given) | -1.3 | -0.492 | -1.26 | -0.671 | -1.49 | -1.68 | -2.71 (inactive) | 0.2 | -0.933 | -0.72 (inactive)
COCCCNC(=O)[C@@]1(Sc2ccc(C)cc2)CC(=O)N(Cc2ccccc2)[C@@H]1c1ccc(CO)cc1I | 1.17 | 0.422 | 0.264 | -2.37 | -1.94 | 0.735 | -0.253 (inactive) | -0.617 | -1.47 | 0.491 (inactive)

— PubChem BioAssay
